Experimental data: PubChem BioAssay (Tox21)
Results filed as inconclusive are left out. Calls of active or inactive are those of the source. The call rests on the fitted dose curve; in most records, active means well fitted activation curve with a large enough effect in the repeat runs; inconclusive means weak or mixed curves; inactive means flat fitted curve, though single readings scatter.

Test: A CellTox Green Cytotoxicity Assay to monitor cytotoxicity in HepG2 cells - 8 hour (AID 1224890); further: nearly all actives have a fitted effect of over 45% in size
Details: CellTox Green fluorescence; series mostly up to 76.8 µM; cytotoxicity increase: at the top concentration
From the text: National Center for Advancing Translational Sciences [NCATS]
NIH Chemical Genomics Center [NCGC]
U.S. Environmental Protection Agency [EPA]
National Institutes of Environmental Health Sciences [NIEHS]
National Toxicology Program [NTP]
Cell-based models are critical for drug discovery. Determining the natural cytotoxic effects resulting from test compounds is an essential research activity. A CellTox Green Cytotoxicity Assay to monitor cytotoxicity in real time of continues cell culture during 40 hours of the compound treatment was used to screen Tox21 10K library compounds in HepG2 cells. CellTox Green Cytotoxicity Assay is a nonlytic, homogeneous, biofluorescent method to measure cytotoxicity in cell culture after experimental manipulation. The assay system uses a proprietary asymmetric cyanine dye that is excluded from viable cells but preferentially stains the dead cell's DNA. […] Viable cells produce no appreciable increases in fluorescence. Therefore, the fluorescence signal produced by the binding interaction with dead cell DNA is proportional to cytotoxicity.
The mixture of HepG2 cell suspension and reagents were dispensed at 600cells/6 ul/well in 1536-well tissue culture treated black solid bottom plates using a Multidrop dispenser. After the assay plates were incubated at a 37 C/5% CO2 incubator for 5 hours, 23 nL of compounds dissolved in DMSO, positive and negative controls was transferred to the assay plate by a pintool work station. The plates were incubated at 37 C for 40 hours. The fluorescence intensity were measured at 0h, 8h, 16h, 24h, 32h and 40h time points using ViewLux plate reader during compound treatment.
On the % scale 0 is the no-effect control and ±100 the full control effect.

| Compound | cytotoxicity increase |
| --- | --- |
| O=C(O)O | 4.8% [at 6.97 µM] (inactive) |
| c1ccsc1 | -5.7% (inactive) |
| CCCNCCC | 0.0686% (inactive) |
| CCCCC(CC)COC(=O)CCCCC(=O)OCc1ccccc1 (stereo not given) | 1.85% (inactive) |
| CCCCNS(=O)(=O)c1ccc(C)cc1 | -1.67% (inactive) |
| CC1(C)CCC[C@]2(C)[C@H]3CCO[C@]3(C)CC[C@@H]12 | -0.0369% (inactive) |
| CC(C)(c1cc(Br)c(OCC(Br)CBr)c(Br)c1)c1cc(Br)c(OCC(Br)CBr)c(Br)c1 (stereo not given) | -13% [at 35.3 µM] (inactive) |
| OC1CCCc2ccccc21 (stereo not given) | 3.04% (inactive) |
| CCc1cccc(CC)c1NC(=O)CN(CC(=O)O)CC(=O)O | 0.741% [at 35.3 µM] (inactive) |
| CCCC1CCC(=O)CC1 | -0.837% (inactive) |
| Nc1nc2c(ncn2COCCO)c(=O)[nH]1 | -3.04% [at 35.3 µM] (inactive) |
| CC(=O)c1ccc(C(C)=O)cc1 | 7.89% (inactive) |
| CCCCCC/C=C\CCCCCCCC(=O)O | -4.81% (inactive) |
| Cc1ccc(O)c(O)c1 | 10.9% (inactive) |
| C=C(C)C(=O)OCCCCCCCCCC | -5.91% (inactive) |
| Nc1nc(-c2ccccc2)cs1 | -4.74% (inactive) |
| CCC(=O)OC(=O)CC | -1.06% (inactive) |
| CCCC(=O)OCOC(=O)C1=C(C)NC(C)=C(C(=O)OC)C1c1cccc(Cl)c1Cl (stereo not given) | -14.6% [at 35.3 µM] (inactive) |
| COC(C)=O | -0.166% (inactive) |
| O=C1NC(=O)[C@@H]2CC=CC[C@H]12 | 1.51% (inactive) |

| Compound | cytotoxicity increase |
| --- | --- |
| O=S(=O)(O)c1ccc(N=Nc2c(O)ccc3ccccc23)cc1 | -28.2% (inactive) |
| CN(C)Cc1ccccc1O | 3.73% (inactive) |
| OC[C@@H](O)[C@@H](O)CO | -0.244% (inactive) |
| CCCCCCCCCCCC(=O)OCC(C)OC(=O)CCCCC(=O)O (stereo not given) | -10.2% [at 35.3 µM] (inactive) |
| C=CC(=O)OCCOC(=O)C=C | 3.06% (inactive) |
| CCCC(=O)OC(C)(C)Cc1ccccc1 | 11.2% (inactive) |
| [Cu+] | 3.55% (inactive) |
| O=C(Oc1ccccc1)Oc1ccccc1 | -7.52% (inactive) |
| Clc1nnc(Cl)c2ccccc12 | 7.94% (inactive) |
| CN(C)CCN1CCN(c2cccc(Cl)c2)C1=O | -16.1% [at 35.3 µM] (inactive) |
| COc1cc(S(=O)(=O)O)c(C)cc1N=Nc1c(O)ccc2cc(S(=O)(=O)O)ccc12 | -30.5% (inactive) |
| Sc1nc2ccccc2s1 | 8.2% (inactive) |
| S=c1nccc[nH]1 | -1.88% (inactive) |
| Cc1ccc(N/N=c2\c(=O)cc/c(=N\Nc3ccc(S(=O)(=O)O)cc3)c2=O)c(C)c1 | -23.5% (inactive) |
| CN1CCCCC1CCN1c2ccccc2Sc2ccc(S(C)=O)cc21 (stereo not given) | 15.4% [at 35.3 µM] (inactive) |
| C[C@H]1NCc2cc(-c3ccc4c(=O)c(C(=O)O)cn(C5CC5)c4c3OC(F)F)ccc21 | 1.89% [at 15.8 µM] (inactive) |
| O=S(=O)(O)c1ccc(Nc2nc(Nc3ccc(/C=C/c4ccc(Nc5nc(Nc6ccc(S(=O)(=O)O)cc6)nc(N(CCO)CCO)n5)cc4S(=O)(=O)O)c(S(=O)(=O)O)c3)nc(N(CCO)CCO)n2)cc1 | 0.869% [at 35.3 µM] (inactive) |
| O=C(O)c1cc(=O)c2ccccc2o1 | 1.74% [at 35.3 µM] (inactive) |
| O=[N+]([O-])c1cccc(C(F)(F)F)c1 | 0.904% (inactive) |
| Cc1ccc(O)c(N)c1 | -32.4% (inactive) |
